Test results: PubChem BioAssay AID1159580 (chemical genetic matrix, 2015)
The whole screen tested about 5,500 compounds, of which about 2,000 (36%) were called active. Inconclusive results (about 18%) are left out. Some of the results follow. Values without a mark were called inactive. No stated cut-off is given here; in the data, active means normalized growth mostly below about 0.91 (no sharp cut-off); inconclusive means no clear call, values can overlap the other calls; inactive means mostly above about 0.92.

Assay: chemical genetic growth profiling, strain panel (AID 1159580);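 further: tested at 20 µM; growth read once vehicle control cultures reached saturation at 30 °C; 1 = growth at the plate median or of vehicle wells; lower values mean less growth of the strain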
Settings: S. cerevisiae deletion strains, growth OD

SMILES: Clc1ccc2c(c1)c1ccccc1n2CN1CCOCC1
- normalized growth (locus YAR019C, strain CDC15, hits give low values): 0.935
- normalized growth (locus YBL105C, strain PKC1, hits give low values): 0.941
- normalized growth (locus YBR135W, strain CKS1, hits give low values): 0.925
- normalized growth (locus YBR136W, strain MEC1, hits give low values): 0.957
- normalized growth (locus YBR160W, strain CDC28, hits give low values): 0.945
- normalized growth (locus YDL017W, strain CDC7, hits give low values): 0.938
- normalized growth (locus YDL028C, strain MPS1, hits give low values): 0.95
- normalized growth (locus YDL101C, strain DUN1, hits give low values): 0.975
- normalized growth (locus YDL108W, strain KIN28, hits give low values): 0.949
- normalized growth (locus YDL132W, strain cdc53, hits give low values): 0.918
- normalized growth (locus YDL214C, strain PRR2, hits give low values): 0.753
- normalized growth (locus YDR052C, strain DBF4, hits give low values): 0.951
- normalized growth (locus YDR054C, strain cdc34, hits give low values): 0.926
- normalized growth (locus YDR226W, strain ADK1, hits give low values): 0.933
- normalized growth (locus YDR477W, strain SNF1, hits give low values): 0.541 (active)
- normalized growth (locus YER123W, strain YCK3, hits give low values): 0.588 (active)
- normalized growth (locus YER133W, strain GLC7, hits give low values): 0.641 (active)
- normalized growth (locus YFL009W, strain cdc4, hits give low values): 0.934
- normalized growth (locus YFL029C, strain CAK1, hits give low values): 0.917
- normalized growth (locus YFR003C, strain YPI1, hits give low values): 0.945
- normalized growth (locus YFR019W, strain FAB1, hits give low values): 0.894
- normalized growth (locus YFR028C, strain CDC14, hits give low values): 0.952
- normalized growth (locus YGR040W, strain KSS1, hits give low values): 0.592 (active)
- normalized growth (locus YGR052W, strain FMP48, hits give low values): 0.603
- normalized growth (locus YGR092W, strain DBF2, hits give low values): 0.208 (active)
- normalized growth (locus YHR030C, strain SLT2, hits give low values): 0.679 (active)
- normalized growth (locus YHR079C, strain IRE1, hits give low values): 0.79
- normalized growth (locus YHR082C, strain KSP1, hits give low values): 0.764
- normalized growth (locus YHR205W, strain SCH9, hits give low values): 0.714
- normalized growth (locus YIL147C, strain SLN1, hits give low values): 0.944
- normalized growth (locus YJL095W, strain BCK1, hits give low values): 0.724
- normalized growth (locus YJL128C, strain PBS2, hits give low values): 0.921
- normalized growth (locus YJL157C, strain FAR1, hits give low values): 0.722
- normalized growth (locus YJR016C, strain ILV3, hits give low values): 0.943
- normalized growth (locus YJR066W, strain TOR1 (second series), hits give low values): 0.738
- normalized growth (locus YJR066W, strain TOR1, hits give low values): 0.619
- normalized growth (locus YKL048C, strain ELM1, hits give low values): 0.696 (active)
- normalized growth (locus YKL067W, strain YNK1, hits give low values): 0.709 (active)
- normalized growth (locus YKL101W, strain HSL1, hits give low values): 0.728
- normalized growth (locus YKL193C, strain SDS22, hits give low values): 0.916
- normalized growth (locus YKL203C, strain TOR2, hits give low values): 0.598 (active)
- normalized growth (locus YLR113W, strain HOG1, hits give low values): 0.755 (active)
- normalized growth (locus YLR133W, strain CKI1, hits give low values): 0.776
- normalized growth (locus YLR403W, strain SFP1, hits give low values): 0.612 (active)
- normalized growth (locus YML070W, strain DAK1, hits give low values): 0.748
- normalized growth (locus YMR001C, strain CDC5, hits give low values): 0.92
- normalized growth (locus YMR205C, strain PFK2 (second series), hits give low values): 0.757
- normalized growth (locus YMR277W, strain FCP1, hits give low values): 0.929
- normalized growth (locus YNL006W, strain LST8, hits give low values): 0.934
- normalized growth (locus YNL020C, strain ARK1, hits give low values): 0.771
- normalized growth (locus YNL161W, strain CBK1, hits give low values): 0.928
- normalized growth (locus YNL183C, strain NPR1, hits give low values): 0.658
- normalized growth (locus YNL207W, strain RIO2, hits give low values): 0.914
- normalized growth (locus YNL222W, strain SSU72, hits give low values): 0.927
- normalized growth (locus YNL307C, strain MCK1 (second series), hits give low values): 0.602 (active)
- normalized growth (locus YOL078W, strain AVO1, hits give low values): 0.93
- normalized growth (locus YOL136C, strain PFK27, hits give low values): 0.72
- normalized growth (locus YOR061W, strain CKA2, hits give low values): 0.558 (active)
- normalized growth (locus YOR119C, strain RIO1, hits give low values): 0.501 (active)
- normalized growth (locus YOR231W, strain MKK1, hits give low values): 0.834
- normalized growth (locus YOR329C, strain SCD5, hits give low values): 0.934
- normalized growth (locus YPL031C, strain PHO85, hits give low values): 0.545 (active)
- normalized growth (locus YPL153C, strain RAD53, hits give low values): 0.786
- normalized growth (locus YPL204W, strain HRR25, hits give low values): 0.641 (active)
- normalized growth (locus YPL209C, strain IPL1, hits give low values): 0.939
- normalized growth (locus YPL256C, strain CLN2, hits give low values): 0.823 (active)
- normalized growth (locus YPR025C, strain CCL1, hits give low values): 0.934
- normalized growth (locus YPR106W, strain ISR1, hits give low values): 0.94
- normalized growth (locus YPR111W, strain DBF20, hits give low values): 0.939
- normalized growth (strain NNK1, hits give low values): 0.949
- normalized growth (strain TSCII, hits give low values): 0.912

SMILES: COc1ccc2c(c1)c(CC(=O)N1CCOCC1)c(C)n2C(=O)c1ccc(Cl)cc1
- normalized growth (locus YAL040C, strain CLN3, hits give low values): 0.996
- normalized growth (locus YCL061C, strain MRC1 (second series), hits give low values): 1.01
- normalized growth (locus YDR363W, strain ESC2, hits give low values): 1.03
- normalized growth (locus YER002W, strain NOP16, hits give low values): 0.998
- normalized growth (locus YGR078C, strain PAC10, hits give low values): 1.01
- normalized growth (locus YGR229C, strain SMI1, hits give low values): 1
- normalized growth (locus YMR263W, strain SAP30, hits give low values): 1.01
- normalized growth (locus YNL175C, strain NOP13, hits give low values): 1.01
- normalized growth (locus YNL197C, strain WHI3, hits give low values): 1.01
- normalized growth (locus YNL224C, strain SQS1, hits give low values): 0.993
- normalized growth (locus YNL322C, strain KRE1, hits give low values): 1.01
- normalized growth (locus YOR083W, strain WHI5 (second series), hits give low values): 0.999
- normalized growth (locus YPL241C, strain CIN2, hits give low values): 1.01
